Pol kappa inh = inhibitors of human DNA polymerase kappa; Q9UBT6; purified Pol kappa, fluorescent DNA synthesis assay, 10 min; Potency, µM (titrated, usually from 107 µM), inactives show top-dose activity, negative = inhibition, actives largely listed as inhibitors; hit rate 0.53% among 400,000; AID 588579; further: on the % scale 0 is the no-effect control and ±100 the full control effect
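Pol kappa 10 nM + cpd, 15 min RT; start w/ substrate 50 nM final; fluorescence kinetic read, 0 and 10 min. Neg ctrl: buffer, no enzyme.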
Pol iota inh = DNA polymerase iota (human) inhibition. Q9UNA4. Pol iota fluorescent replication assay, 10 min. Potency, µM (titrated, usually from 115 µM), without a hit: at the highest dose activity, negative = inhibition, most hits filed as inhibitors. hit rate 1% among 390,000. AID 588590
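Pol iota at 10 nM preincubated 15 min with compounds at room temperature; reaction started with fluorescent substrate, 50 nM final. Fluorescence read kinetically at 0 and 10 min; buffer-only wells as negative control.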
Pol beta inh = DNA polymerase beta (human) inhibition | P06746 | Potency, µM (titrated, usually from 114 µM), for inactives: at the highest dose activity change, negative = inhibition, usual class: inhibitors | Pol beta primer extension/strand displacement, fluorescence kinetic | hit rate 1.3% among 340,000; further: on the % scale 0 is the no-effect control and ±100 the full control effect
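Curves were derived by four-parameter Hill fits of normalized qHTS data. The kinetic fluorescent primer-extension read was taken at 0 and 10 min after 50 nM substrate, following a 15 min room-temperature preincubation of 10 nM enzyme with compounds.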
TDP1 block = TDP1 (human) enzyme inhibition; Q9NUW8; recombinant TDP1, AlphaScreen DNA substrate cleavage; Potency, µM (top dose mostly 130 µM), without a hit: at the top dose activity change, negative = inhibition, most hits filed as inhibitors; hit rate 0.28% among 350,000; AID 485290; further: on the % scale 0 is the no-effect control and ±100 the full control effect; nearly all actives have a fitted effect of over 40% in size
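Enzyme-compound mixtures sat 15 min at room temperature, followed by a 5 min reaction with 15 nM final substrate and 10 min with AlphaScreen beads. Recombinant human Tdp1 was used at 1 nM final.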
Pol eta inh = inhibitors of human DNA polymerase eta | recombinant Pol eta, fluorescent DNA replication assay | Potency, µM (doses to about 114 µM), for inactives: at the top dose activity change, negative = inhibition, usual class: inhibitors | hit rate 1.2% among 390,000 | AID 588591; further: on the % scale 0 is the no-effect control and ±100 the full control effect
Target sequence (Q9Y253 whole entry, looked up): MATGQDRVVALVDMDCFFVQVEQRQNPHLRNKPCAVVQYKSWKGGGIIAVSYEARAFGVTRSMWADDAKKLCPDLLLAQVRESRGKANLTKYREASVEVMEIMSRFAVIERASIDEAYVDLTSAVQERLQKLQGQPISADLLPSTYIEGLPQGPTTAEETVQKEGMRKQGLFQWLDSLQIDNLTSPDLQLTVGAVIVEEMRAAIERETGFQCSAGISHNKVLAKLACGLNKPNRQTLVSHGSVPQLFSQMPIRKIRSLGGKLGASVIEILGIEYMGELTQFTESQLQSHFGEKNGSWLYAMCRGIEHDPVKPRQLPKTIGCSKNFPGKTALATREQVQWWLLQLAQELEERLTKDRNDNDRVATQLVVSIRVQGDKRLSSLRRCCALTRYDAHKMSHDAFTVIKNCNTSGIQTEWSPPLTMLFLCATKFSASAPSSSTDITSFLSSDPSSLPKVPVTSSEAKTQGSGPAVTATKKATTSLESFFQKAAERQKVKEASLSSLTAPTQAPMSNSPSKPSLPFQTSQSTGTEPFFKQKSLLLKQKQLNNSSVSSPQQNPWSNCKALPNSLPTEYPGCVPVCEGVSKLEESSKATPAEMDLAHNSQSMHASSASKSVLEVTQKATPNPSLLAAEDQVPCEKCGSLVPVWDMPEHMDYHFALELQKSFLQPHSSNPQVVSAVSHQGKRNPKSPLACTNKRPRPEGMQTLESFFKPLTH
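Fluorescent replication assay: 50 nM final substrate added after a 15 min room-temperature compound preincubation with 10 nM enzyme. Signal taken at 0 min and again at 10 min.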
Active calls of the source: *; ? = inconclusive; · = no result given; [ ] = dose if it differs, or a comment. A selection: hits, their analogues and other compounds. The true share with any hit is near 2.4%. The call rests on the fitted dose curve; in most records, active means well fitted curve in the direction sought with a large enough effect; inconclusive means small, poorly fitted or top-dose-only effect, or another doubt; inactive means no such curve, though single readings can be large; an effect the other way counts as inactive or inconclusive. Potency means the concentration at half of the fitted maximal effect.

SMILES | Pol kappa inh | Pol iota inh | Pol beta inh | TDP1 block | Pol eta inh
N#Cc1nc(Nc2ccc(Br)cc2)nc(NC2CCCC2)n1 | · | · | · | -2% | ·
Nc1ccc(N2CCOCC2)c2nonc12 | -1% | ? | ? | 3% | 79µM*
O=C(c1c(F)c(F)c(F)c(F)c1F)N1CCN(Cc2ccc3c(c2)OCO3)CC1 | 11% | -24% | · | · | -4%
COc1ccc(NC(=O)C2CCCN(S(=O)(=O)c3cccs3)C2)cc1OC (centres undefined) | -2%[60.1 µM] | -10% | 0% | 3% | -3%
CC(=O)C1=C(c2ccccc2)NC(=O)NC1c1ccc(O)c(O)c1 (centres undefined) | 79µM* | 40µM* | 4µM* | -5% | ?
Cc1ccc(Cn2c(C(C)Nc3nc(-c4ccc(C)cc4)cs3)nc3cc(Cl)c(Cl)cc32)cc1 (centres undefined) | -13% | -15% | 32µM* | · | -28%
Cc1ccc(Nc2nc(C#N)nc(NC3CCCC3)n2)cc1 | · | · | · | -3% | ·
O=C(O)/C=C/C(=O)c1c(-c2ccccc2)[nH]c2ccccc12 | -2% | 2.5µM* | -17% | 3% | ?
COc1ccc(Cc2nnc(Nc3ccccc3)s2)cc1Br | -2% | ? | 56µM* | · | ?
COc1ccc2c(c1)CC(C(=O)Nc1c(C)cc(C)cc1C)CO2 (centres undefined) | 1%[60.1 µM] | 24% | 24% | 4% | -1%
CC(=O)c1cccc(NC(=O)COc2cc3oc(=O)c(CC(C)O)c(C)c3cc2Cl)c1 (centres undefined) | -39% | 56µM* | ? | 3% | ?
O=c1c2c(nc3cc(-c4ccccc4)[nH]n13)CCS2 | -23% | -13% | 0% | 4% | -1%
Cc1ccc(CCNC(=O)c2ccc(Cn3c(=O)c4cccn4c4cccnc43)cc2)cc1 | -17% | 79µM* | ? | -5% | ?
CCOc1cccc(=O)c2c(C)n(Cc3ccccc3)c(C)c12 | -10% | 29% | ? | 8% | -20%
COc1ccc(-c2csc(NC3OC(=O)c4c3ccc(OC)c4OC)n2)cc1OC (centres undefined) | -5% | 6% | 0% | 3% | -15%
CC(C)CCNC(=O)c1ccc(Cn2c(=O)c3cccn3c3cccnc32)cc1 | -17% | -16% | 61% | -10% | -3%
C=CCN=c1scc(-c2ccco2)n1/N=C/c1ccc(O)c(O)c1O | 22µM* | 1.8µM* | -96% | · | ?
COc1cccc(CNC(=O)CSc2nnc3c(n2)[nH]c2ccc(OC)cc23)c1 | -6% | 78% | -27% | -7% | 0%
Cc1[nH]n(-c2ccccc2)c(=O)c1C=Nc1ccc(S(=O)(=O)N=C(N)N)cc1 | 6% | 50µM* | 21% | 1% | ?
CS(=O)(=O)NN1C(=O)c2ccccc2NC1c1cccc(O)c1 (centres undefined) | 2% | 70% | 31% | 5% | -11%
CCOC(=O)N/N=C(C)/C=C/c1ccco1 | 5% | 11% | 14% | 6% | -12%
CSc1ccc(/C=C2\C(=N)N3N=C(CC(=O)N4CCOCC4)SC3=NC2=O)cc1 | ? | ? | 3% | 4% | -24%
COc1ccc([N+](=O)[O-])cc1NC(=O)CCS(=O)(=O)c1ccc(Br)cc1 | ? | 9% | 16µM* | · | 50µM*
Cc1ccc(C)c(Nc2nn3c(=O)c4cc5c(cc4nc3s2)OCO5)c1 | -8% | -8% | 12% | -3% | ?
Cc1nn(-c2ccccc2)c2nc(C(F)F)cc(C(F)F)c12 | -16% | -2% | · | 56µM* | 3%
Cc1cccc(N(C)S(=O)(=O)c2nnc(NC(=O)C(C)(C)C)s2)c1 | -2% | -7% | -1% | -1% | -19%
c1coc(CNc2nc[n+]3c4c2ncn4CC3)c1 | 7% | 2% | · | 0% | ·
Cc1nn(-c2ccccn2)c2c1-c1nc(N)sc1CC2 | -22% | 3.2µM* | · | · | ·
CCOC(=O)c1ccccc1NC(=O)COC(=O)CCC1CCCC1 | 2% | 22% | · | 50µM* | ?

Assay outcomes deposited in PubChem BioAssay by National Center for Advancing Translational Sciences (NCATS).
